# Results filed as inconclusive are left out. A call without a number means that no potency is given here. The source made the active and inactive calls. Calls follow the shape of the dose curve; as a rule, active = well fitted activation curve with a large enough effect; inconclusive = small, poorly fitted or top-dose-only effect; inactive = no such curve, though single readings can be large or run the other way.
# Assay: qHTS Assay for Rab9 Promoter Activators: Initial hit validation from the primary screen
# Settings: Huh7 Rab9 promoter luciferase reporter, 24 h; series mostly up to 46.1 µM
# Description: NIH Chemical Genomics Center [NCGC] NIH Molecular Libraries Probe Production centers Network [MLPCN] MLPCN Grant: MH089537-01 Assay Submitter (PI): Yiannis A. Ioannou NCGC Assay Overview: Niemann Pick Type C (NPC) is a rare neurodegenerative lipidosis that is characterized by lipid storage in the endosomal/lysosomal system. Treatment modalities for this devastating disease are currently non-existent due to the severe obstacles associated with accessing the central nervous system with proteins or genes (Ioannou, 2000). We have developed a new paradigm, termed "Orphan Receptor Bypass Therapy" (ORByT), to address these disorders. This paradigm posits the existence of endogenous "suppressor" proteins whose expression can dramatically improve LSD pathogenesis. The goal is the identification/discovery of small chemical compounds that can modulate the expression of these proteins and provide a new treatment modality for these devastating disorders. One such protein whose overexpression reverses aspects of the NPC phenotype is Rab9. We have developed and optimized a cell based luciferase reporter assay in 1536 well format for the identification of up-regulators of the Rab9 promoter. This assay presents data on the validation of hits from the primary screen.
# The Rab9 promoter is cloned in front of the luciferase reporter gene, therefore […] promoter activation results in luciferase expression. Frozen stock of the Rab9 promoter transfected Huh7 cells were obtained from the laboratory of Dr. Yiannis Ioannou (The Mount Sinai School of Medicine, New York, NY). Cells were propagated and maintained at NCGC in medium containing RPMI-1640 supplemented with 10% FBS, 2mM L-glutamine, and 50ug/ml penicillin/streptomycin. Cells were harvested in and plated for assays in OP-MEM I reduced-serum medium supplemented with 10% FBS. The Amplite luciferase reporter gene assay kit was purchased from ABD Bioquest and prepared/stored according to manufacturers recommendations. qHTS Assay Setup: 1.Dispensed 5ul of Huh7 cells stably expressing Rab9-luciferase at a density of 1500 cells per well 1536-well plates. 2.Incubate cells at 37C, 5% CO2, and 95% humidity for 2 hours. 3.Transferred 23nl per well of compound in DMSO solution. 4.Incubated at 37C, 5% CO2, and 95% humidity for 24 hours. 5.Dispensed 3ul per well of Amplite reagent(ABD Bioquest) per well. 6.Incubate at ambient for 10 minutes. 7.Read using the luminescence protocol on the ViewLux plate reader (Perkin Elmer).
# Potency is read from the fitted curve at half-maximal effect.
row,SMILES,Potency
1,Fc1ccc(-c2nc3nc4ccccc4nc3n2Cc2ccco2)cc1,inactive
2,Cc1ccc2nc(Nc3ccc(Cl)cc3)c3nncn3c2c1,inactive
3,COc1ccc(NC(=S)NNC(=O)c2cccs2)cc1,31500 nM (active)
4,COc1ccc(-c2nnc(SCC(=O)/C(C#N)=C(\C)N)o2)cc1,315 nM (active)
5,Nc1ccccc1C(=O)N/N=C1/C2CN3CCN(C2)CC1(Cc1ccccc1)C3,inactive
6,Cc1cccc(N2CCN(C(=S)c3ccccc3)CC2)c1,inactive
7,CCOC(=O)c1ccccc1NC(=O)CSc1nnc(Cc2cccn2C)n1-c1ccc(F)cc1,inactive
8,COc1ccc(-c2csc(Nc3ncccn3)n2)cc1C,281 nM (active)
9,Cc1ccc(C(=O)Nc2nnc(S(=O)(=O)N3CCOCC3)s2)cc1,inactive
10,COCCNC(=O)CN1C(=O)NC(c2ccccc2)(c2ccccc2)C1=O,inactive
11,O=S(=O)(c1cccs1)N1CCN(c2ncccn2)CC1,inactive
12,O=C(NC(=S)Nc1ccc(CN2CCCCC2)cc1)c1cc2ccccc2o1,inactive
13,COc1ccc(-n2c(N)c(C(=O)NCc3ccco3)sc2=S)cc1,inactive
14,O=C(c1cc2cc([N+](=O)[O-])ccc2oc1=O)n1cccn1,inactive
15,CC1=C(C(=O)OC2CCCC(C)C2)C(c2ccccc2)NC(=O)N1 (stereo not given),inactive
16,COc1ccc(NC(=O)CSc2ccc([N+](=O)[O-])cc2)cc1S(=O)(=O)N1CCOCC1,inactive
17,COCc1cc(C)nc(N/N=C/c2ccc(-c3ccc(Cl)cc3[N+](=O)[O-])o2)c1C#N,inactive
18,C=CCOC(=O)N1CCN(c2cccc(C(F)(F)F)c2)CC1,inactive
19,CC(Sc1ncnc2c1cnn2-c1ccccc1)C(=O)Nc1ccc(N2CCOCC2)cc1 (stereo not given),inactive
20,COc1ccc(OC)c(S(=O)(=O)N2CCN3CCCC3C2)c1 (stereo not given),inactive

row,SMILES,Potency
1,N#C/C(=C\c1ccc[nH]1)C(=O)Nc1ccccc1Cl,3530 nM (active)
2,CC(=O)[C@@H]1[C@@H](C(=O)c2ccc(C)cc2)[C@]2(C(=O)Nc3ccccc32)[C@H]2C=Cc3cc(F)ccc3N12,inactive
3,Cc1ccc(C2C3=C(CC(C)(C)CC3=O)N(CCN3CCOCC3)C3=C2C(=O)CC(C)(C)C3)cc1,inactive
4,CC1CCc2sc(C(=O)NNC(=S)NC3CC3)cc2C1 (stereo not given),19900 nM (active)
5,CN(C)C(=O)[C@H]1C[C@H]1[C@@H](O)[C@H](CO)NC(=O)[C@H](COCc1ccccc1)NC(=O)OC(C)(C)C,inactive
6,CN(C)C(CNC(=O)CNC(=O)c1ccc2ccccc2c1)c1ccccc1 (stereo not given),inactive
7,O=C(CCc1cccc(Cl)c1)NC1CCCN(Cc2ccccc2F)C1 (stereo not given),inactive
8,COc1ccc(/C=C\C(=O)c2c(O)ccc3c(C)cc(=O)oc23)cc1OC,inactive
9,O=C(CCN1C(=O)c2ccccc2C1=O)Nc1ccc(-c2nc3ccccc3s2)cc1,281 nM (active)
10,Cc1c(C(O)CN2CCN(Cc3ccc4c(c3)OCO4)CC2)c2ccccc2n1C (stereo not given),inactive
11,Cc1cc(C)c2c(N)c(C(=O)Nc3ccc([N+](=O)[O-])cc3)sc2n1,499 nM (active)
12,CCCNC(=O)C1CCN(S(=O)(=O)c2ccc3[nH]c(=O)ccc3c2)CC1,inactive
13,Cc1ccc(S(=O)(=O)N2CCN(c3cnn(C)c(=O)c3Cl)CC2)cc1,inactive
14,COc1ccc(C(c2nnnn2CCc2ccccc2)N2CCN(C3CCCC3)CC2)cc1 (stereo not given),inactive
15,O=C(COC(=O)c1ccc(-c2nnc(-c3ccccc3)o2)cc1)c1ccccc1,396 nM (active)
16,COc1cccc(C(C(=O)NC2CCCC2)N(CCC(C)C)C(=O)CCC(=O)Nc2cc(C)on2)c1 (stereo not given),inactive
17,C=CCc1ccc(OCCOCCNCCOC)c(OC)c1,inactive
18,COc1ccc(S(=O)(=O)N2CCCC(C(=O)NCc3ccncc3)C2)cc1Cl (stereo not given),inactive
19,COc1ccccc1CNC(=O)COc1ccc(C)cc1,inactive
20,CCC(=O)Nc1cc(-c2cc3ccccc3oc2=O)ccc1OC,791 nM (active)

# Source: PubChem BioAssay AID493200 (National Center for Advancing Translational Sciences (NCATS), 2011)
